Our source for the AC50 and activity, negative = inhibition values is PubChem BioAssay AID1851 (National Center for Advancing Translational Sciences (NCATS), 2009).

The structures appear in SMILES notation. Out of some 16,000 compounds screened, about 5,100 (32%) were called active. About 25% were inconclusive and are not listed. Calls follow the shape of the dose curve; as a rule, active = well fitted curve in the direction sought with a large enough effect; inconclusive = small, poorly fitted or top-dose-only effect, or effect the other way; inactive = no such curve, though single readings can be large or run the other way. This is one part of the list.
% is scaled to controls: 0 for no effect and ±100 for the full control effect.

The target in the test is Cytochrome P450 3A4 (Homo sapiens) (UniProt P08684). Description: Cytochrome panel assay with activity outcomes. As to conditions: recombinant CYP, pro-luciferin dealkylation, luminescence, p450-cyp3a4; series mostly up to 57.1 µM.
Cytochrome P450 3A4 (Homo sapiens), sequence (P08684 whole entry, looked up): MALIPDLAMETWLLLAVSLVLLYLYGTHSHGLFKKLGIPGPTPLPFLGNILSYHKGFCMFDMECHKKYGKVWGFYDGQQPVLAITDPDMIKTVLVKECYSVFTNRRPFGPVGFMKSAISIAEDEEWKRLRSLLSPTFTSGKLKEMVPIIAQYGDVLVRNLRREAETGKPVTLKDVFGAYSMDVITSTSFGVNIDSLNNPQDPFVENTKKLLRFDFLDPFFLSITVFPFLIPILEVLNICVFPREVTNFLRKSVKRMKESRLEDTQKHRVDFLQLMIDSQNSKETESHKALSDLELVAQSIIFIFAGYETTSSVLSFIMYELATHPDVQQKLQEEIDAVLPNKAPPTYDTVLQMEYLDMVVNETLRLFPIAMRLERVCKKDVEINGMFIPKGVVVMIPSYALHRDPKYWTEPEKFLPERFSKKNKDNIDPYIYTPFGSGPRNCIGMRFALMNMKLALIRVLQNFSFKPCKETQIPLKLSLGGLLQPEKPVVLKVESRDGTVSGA
In general, AC50 refers to the concentration giving half of the maximal activity seen. For `CN1CCC(=C2c3ccccc3Sc3ccccc32)CC1`, the AC50 entry is “inactive”.
With `NS(=O)(=O)c1ccc(N=C2C(=O)Nc3ccccc32)cc1`, the activity, negative = inhibition is -12.5% [at 11.4 µM] (inactive).
`CC(C)[C@]1(Cl)CC[C@@H]2[C@]3(C)CCC[C@@](C)(C(=O)O)[C@H]3C[C@H](Cl)[C@@]2(Cl)[C@H]1Cl`: the activity, negative = inhibition was -26.1% [at 11.4 µM] (inactive).
For the compound `COC(=O)c1cc(=O)[nH]c(=O)[nH]1`, the activity, negative = inhibition is 0.116% [at 11.4 µM] (inactive).
On to `Cc1cc(C(F)F)n2nc(C(=O)Nc3cccnc3Cl)nc2n1`, for which the activity, negative = inhibition is 2.46% [at 2.29 µM] (inactive).
On the same count and under the same terms, as for `COCC(=O)Nc1c(I)c(C(=O)NC[C@@H](O)CO)c(I)c(C(=O)N(C)C[C@@H](O)CO)c1I`, the figure is -14.3% [at 25.6 µM] (inactive).
For the compound `NC(=O)C(=O)O`, the AC50 entry was “inactive”.
Consider `Cc1ccc(NS(=O)(=O)c2cc(C(=O)N3CCc4ccccc4C3)ccc2Cl)cc1`, for which the AC50 was 1.26 µM (active).
The same measure, in the same setting: the same measure for `Oc1ccccc1CNn1cnnc1`: “inactive”.
`CC(=NC1CCCCC1)c1ccccc1O`: the activity, negative = inhibition is -3.59% [at 11.4 µM] (inactive).
As for `CCCCN1C2=NCCCN2c2ccccc21`, the activity, negative = inhibition was 7.3% [at 11.4 µM] (inactive).
Regarding `COc1ccc(Cl)cc1NC(=O)CN1C(=O)CSC1=O`, the AC50 is 7.94 µM (active).
For the compound `O=C(NCCc1cccs1)C1CC(c2c(Cl)cccc2Cl)=NO1` (stereo not given), the activity, negative = inhibition was -24.1% [at 2.29 µM] (inactive).
Take `FC(F)(F)c1ccccc1-c1cncnc1NCCN1CCOCC1`: the AC50 was 0.794 µM (active).
For the compound `COc1cccc(OC)c1C(=O)NC(=S)N1CCN(c2ccc(C(F)(F)F)cc2[N+](=O)[O-])CC1`, the activity, negative = inhibition was -16.4% [at 2.29 µM] (inactive).
For `O=C(Cc1cccs1)N1CCC(c2nc3c(nnn3Cc3ccccc3Cl)c(=O)[nH]2)CC1`, the AC50 was 3.16 µM (active).
The same measure, in the same setting: the same measure for `CC[N+](CC)(CC)CC(=O)Nc1c(C)cccc1C`: “inactive”.
The same measure, in the same setting: as for `CC(C)N1CCN(c2ccncc2S(=O)(=O)N2CCCCC2)CC1`, the figure is 3.16 µM (active); as for `Cc1ccc(-c2n[nH]c(=S)n2/N=C/c2cccn2C)cc1`, 12.6 µM (active).
Still for that read-out and setting: the same measure for `O=[N+]([O-])c1ccc(/C=N/Nc2cc(Cl)nc(-c3ccccc3)n2)cc1`: “inactive”.
In the case of `O=C(CN(c1ccccc1)S(=O)(=O)c1ccccc1)NCCSCc1ccco1`, the concentration at half-maximal activity (AC50) was 14.1 µM (active).
Still for that read-out and setting: as for `COc1ccccc1S(=O)(=O)Nc1ccc(-c2nnc3n2CCCCC3)cc1`, the figure is 14.1 µM (active); as for `Cc1noc(C)c1-c1nccc(NC2CC2)n1`, 2.51 µM (active); as for `COc1ccc(CNc2ncncc2-c2ccc(C(=O)N(C)C)cc2)c(OC)c1`, 0.501 µM (active).
Regarding `O=C(Cc1ccc(Cl)cc1)NNC(=O)Nc1cccc2ccccc12`, the activity, negative = inhibition was -12.3% [at 2.29 µM] (inactive).
On to `COCCn1c(=O)c(-c2cc(F)cc(F)c2)nc2cnc(N(C)C)nc21`, for which the AC50 result is “inactive”.
For `NC(=O)C1(N2CCCCC2)CCN(C(=O)c2cccn3c(=O)c4cc(Cl)ccc4nc23)CC1`, the AC50 was 11.2 µM (active).
Still for that read-out and setting: as for `O=C(O)CSc1sc(=S)sc1SCC(=O)O`, the figure is 11.2 µM (active); as for `CC1CCN(C(NC(=O)c2ccco2)C(=O)c2ccccc2)CC1` (stereo not given), “inactive”; as for `OCCN=C1CCCc2c1[nH]c1ccc(Br)cc21`, “inactive”.
On to `COc1ccc(-n2c(=O)[nH]cc(C(=O)Nc3ccc4c(c3)OCCO4)c2=O)cc1`, for which the AC50 was 14.1 µM (active).
Still for that read-out and setting: the same measure for `COC(=O)C1CSC(C(=O)OC)N1C(=O)Nc1c(C)cccc1C` (stereo not given): “inactive”.
For the compound `C[C@]1(OC(=O)/C=C\c2ccccc2)C[C@@H](O)[C@@]2(O)C=CO[C@@H](O[C@H]3O[C@@H](CO)[C@@H](O)[C@@H](O)[C@@H]3O)[C@H]21`, the AC50 entry was “inactive”.
The same measure, in the same setting: the same measure for `O=C(CCS(=O)(=O)c1cccs1)N1CCN(c2ccc(F)cc2)CC1`: 12.6 µM (active); for `N#CC(c1ccc(Cl)cc1)(c1ncc(C(F)(F)F)cc1Cl)N1CCOCC1` (stereo not given): 12.6 µM (active); for `COCC(=O)N1CCC2(CCCN(Cc3cc(C(F)(F)F)cc(C(F)(F)F)c3)C2)CC1`: 20 µM (active).
Turning to `O=C1c2ccccc2C(=O)N1CC1c2ccccc2CCN1S(=O)(=O)c1ccccc1` (stereo not given), the AC50 was 2 µM (active).
Consider `c1ccc2c(c1)c1ccccc1n2Cn1c2ccccc2c2ccccc21`, for which the activity, negative = inhibition was -21.4% [at 11.4 µM] (inactive).
In the case of `O=C(O)[C@@H]1[C@H](C(=O)O)[C@H]2C(=O)C=C[C@H]1N2Cc1ccccc1`, the activity, negative = inhibition is -7.47% [at 11.4 µM] (inactive).
For `CCCC(=O)NCCc1c2n(c3ccc(OC)cc13)Cc1ccccc1-2`, the AC50 is 2.51 µM (active).
Same read-out and setting: the same measure for `CCC(=O)NNC(=O)CCC(=O)Nc1ccccc1`: “inactive”.
Turning to `Nc1nc2c(nc(Br)n2[C@@H]2O[C@H]3COP(=O)(O)O[C@@H]3[C@H]2O)c(=O)[nH]1`, the AC50 result was “inactive”.
Still for that read-out and setting: the same measure for `O=C(c1ccncc1)N1CCC2(CC1)CN(Cc1cc(C(F)(F)F)cc(C(F)(F)F)c1)C2`: 5.01 µM (active).
Consider `Cn1c(=O)c2[nH]c(COCc3nc4c([nH]3)c(=O)n(C)c(=O)n4C)nc2n(C)c1=O`, for which the activity, negative = inhibition is -0.524% [at 11.4 µM] (inactive).
Still for that read-out and setting: the same measure for `CC(C)NCC[C@@H](O)c1cc2ccccc2o1`: -4.13% [at 11.4 µM] (inactive).
Take `CCN(CC)C(=O)CSc1nnc(-c2cc3ccccc3cc2O)n1CC`: the AC50 is 7.94 µM (active).
Still for that read-out and setting: as for `Cc1nc([N+](=O)[O-])c(N2CCN(C)CC2)n1Cc1ccccc1`, the entry is “inactive”.
Same read-out and setting: as for `CCc1ccc(N/C(SCc2ccccc2C)=C(/C#N)C(=O)NCc2ccco2)cc1`, the figure is 6.31 µM (active).
For the compound `COCCn1c(=O)c(-c2ccccc2)nc2cnc(Oc3ccc(OC)cc3)nc21`, the AC50 was 1 µM (active).
With `c1ccc(Nc2ncnc3ccc(-c4cccnc4)cc23)cc1`, the AC50 was 2.51 µM (active).
Same read-out and setting: as for `CCC(=O)Nc1c2c(nc3c1CCC3)CCCC2`, the entry is “inactive”.
Same read-out and setting: as for `COc1ccc(C(=O)N2CCC[C@@]3(CCN(Cc4ccccc4)C3)C2)cc1`, the figure is 10 µM (active); as for `O=C(Nc1cccc2ccccc12)c1ccccc1`, 3.16 µM (active).
Consider `Cc1ccc(S(=O)(=O)c2nc(S(=O)(=O)c3ccc(C)cc3)c(NCc3ccco3)s2)cc1`, for which the AC50 is 3.55 µM (active).
With `COc1ccc(/C=N\NC(=O)O)cc1`, the activity, negative = inhibition was -13.4% [at 11.4 µM] (inactive).
